This is an account of results in PubChem BioAssay (NCI).

“And” between values parts separate entries of the source, which are not always exact repeats. Identical values can stand only once. The panel holds about 83,000 compounds, 20% with a hit somewhere; the sample as a whole holds those more often.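 Negative percent growth values reflect cell death: -40 means 40% of the cells present at the start died, and -100 means all died.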 The source made the active and inactive calls. How the source made its calls: active means growth percent below 10; inactive means the rest.

Assay in all cases: NCI-60 one-dose screen, 48 h (100 = growth as untreated, 0 = no growth, -100 = all killed)
Common to all, as to details: 10 µM unless noted

Experiment [1] deals with SR leukemia.
Experiment [2] concerns RPMI-8226 leukemia.
The test system of experiment [3] is OVCAR-8 ovarian.
Experiment [4] concerns OVCAR-5 ovarian.
In experiment [5] the test system is OVCAR-4 ovarian.
Experiment [6] has as its system SK-OV-3 ovarian.
Experiment [7] relates to IGROV1 ovarian.
For experiment [8], the system named is OVCAR-3 ovarian.
Experiment [9] relates to HS 578T breast.
Experiment [10] has as its system NCI/ADR-RES ovarian.

Regarding `CCCCCC#CC1OC23CCCCC2C(C#N)(C(=N)O3)C1(C#N)C#N` (stereo not given), the growth in experiment [1] was 87% (inactive); in experiment [2] it was 93.3% (inactive); in experiment [3] it was 85.8% (inactive); in [4], 102% (inactive); in [5], 108% (inactive); in [6], 111% (inactive). Besides, the growth is 99.4% (inactive) in [7], 117% (inactive) in experiment [8], 94.1% (inactive) in [9] and 102% (inactive) in [10].

With `O=C(/C=C\c1ccc(Cl)c(Cl)c1)c1ccccc1`, the growth in [1] was 13.1% (inactive) and 106% (inactive); in experiment [2], -27.3% (active) and 89.4% (inactive); in experiment [3], 79.2% (inactive) and 98.9% (inactive); in experiment [4], 93.7% (inactive) and 106% (inactive); in [5], 88.3% (inactive); in experiment [6], 101% (inactive) and 96.4% (inactive). Also, the growth in experiment [7] was 92.7% (inactive) and 82.4% (inactive); in experiment [8], 93.6% (inactive) and 98% (inactive); in [9] it was 111% (inactive); in [10], 99.1% (inactive) and 105% (inactive).

For `O=C1OCC2=C1C(c1cccc([N+](=O)[O-])c1)c1cc3c(cc1N2CCO)CCC3` (stereo not given), the growth in experiment [1] is 15.2% (inactive); in experiment [2], 17% (inactive); in [3], 5.88% (active); in experiment [4] it was 43.5% (inactive); in [5], 40% (inactive); in [6] it was 27% (inactive). Further, the growth in experiment [7] was 25.9% (inactive); in experiment [8], -1.17% (active); in experiment [9], 21.9% (inactive); in experiment [10], 3.57% (active).

On to `CCC(=C(c1ccc(OCCCN(C)C)cc1)c1ccc(OCCCN(C)C)cc1)c1ccc(Cl)cc1`, for which the growth was -48.2% (active) in experiment [1]; -55.4% (active) in experiment [2]; -76.3% (active) in experiment [3]; -89.3% (active) in [4]; -85.8% (active) in [5]; -88.2% (active) in [6]. The growth is -84.9% (active) in [7], -84.6% (active) in experiment [8], -77.4% (active) in experiment [9] and -84.9% (active) in [10].

As for `C=CCN1C=CC(=O)[C@H](O[Si](C)(C)C(C)(C)C)[C@@H]1/C=C/c1ccccc1`, the growth in experiment [1] was -25.6% [100 µM] (active); in experiment [2], -16% [100 µM] (active); in experiment [3], -47.1% [100 µM] (active); in experiment [4] it was -82.8% [100 µM] (active); in [5], -84% [100 µM] (active); in experiment [6], -87.6% [100 µM] (active). Besides, the growth in experiment [7] was -56.3% [100 µM] (active); in experiment [8], -73.5% [100 µM] (active); in experiment [9], -24.1% [100 µM] (active); in experiment [10], -74.7% [100 µM] (active).

In the case of `CN1CCN(Cc2ccc(NC(=O)c3nc4ccc5[nH]ncc5c4c4c3CCCC4)cc2C(F)(F)F)CC1`, the growth in experiment [1] was -49.8% (active); in experiment [2], -36.2% (active); in experiment [3], -73.8% (active); in [4], 37.1% (inactive); in [5], -39.7% (active); in [6] it was 37% (inactive). Further, the growth in experiment [7] was -65.5% (active); in experiment [8] it was -80.3% (active); in experiment [9], -35.4% (active); in experiment [10] it was -35.3% (active).

Consider `COc1ccc(/C=N/C2=C(C#N)C(c3ccccc3)c3c(ccc4ccccc34)O2)cc1` (stereo not given), for which the growth in experiment [1] was 17.5% (inactive); in experiment [2] it was -2.96% (active); in experiment [3], 37.6% (inactive); in experiment [4], 48.8% (inactive); in [5], 52.3% (inactive); in [6], 45.3% (inactive). The growth in experiment [7] was 23.5% (inactive); in experiment [8], -11% (active); in experiment [9], 17.5% (inactive); in experiment [10] it was 10.3% (inactive).

In the case of `COC(=O)/C=C1/SC(=Nc2ccc([N+](=O)[O-])cc2)N(CCc2c[nH]c3ccccc23)C1=O`, the growth is 1.73% (active) in [1]; 2.18% (active) in experiment [2]; 42% (inactive) in experiment [3]; 112% (inactive) in experiment [4]; 66.2% (inactive) in [5]; 105% (inactive) in experiment [6]. The growth in experiment [7] is 62% (inactive); in experiment [8], 43.1% (inactive); in experiment [9], 63.5% (inactive); in experiment [10], 66.9% (inactive).

As for `O=C(/C=C/c1ccc(Cl)s1)c1ccc(Cl)s1`, the growth is 78.3% (inactive) and 87% (inactive) in [1]; 89.9% (inactive) and 66.8% (inactive) in experiment [2]; 107% (inactive) and 102% (inactive) in experiment [3]; 86.5% (inactive) and 101% (inactive) in experiment [4]; 84.5% (inactive) in experiment [5]; 94.5% (inactive) and 102% (inactive) in experiment [6]. In addition, the growth in experiment [7] is 88.9% (inactive); in experiment [8], 97.3% (inactive) and 99.3% (inactive); in experiment [9], 96.8% (inactive); in experiment [10] it was 104% (inactive) and 99.1% (inactive).

As to `Cc1ccc2nc3ccccc3c(NCc3ccc(Cl)cc3)c2c1`, the growth in experiment [1] is -9.22% (active); in experiment [2] it was -28.5% (active); in experiment [3] it was 52.4% (inactive); in [4], 50.7% (inactive); in experiment [5] it was 37.5% (inactive); in experiment [6], 75.2% (inactive). Also, the growth is 27.1% (inactive) in experiment [7], 70.9% (inactive) in experiment [8], 77.8% (inactive) in experiment [9] and 42% (inactive) in [10].

In the case of `C=C(CNCCO)[C@@H]1CC[C@]2(CO)CC[C@]3(C)[C@H](CC[C@@H]4[C@@]5(C)CCC(NCCc6ccc(O)cc6)C(C)(C)[C@@H]5CC[C@]43C)[C@@H]12` (stereo not given in full), the growth was -50.6% (active) in experiment [1]; -51.3% (active) in experiment [2]; -76.8% (active) in experiment [3]; 0.392% (active) in [4]; -27.1% (active) in [5]; -73.2% (active) in [6]. The growth was -61.5% (active) in experiment [7], -64.3% (active) in experiment [8], -55.9% (active) in experiment [9] and 33.4% (inactive) in experiment [10].
